A selection: hits, their analogues and other compounds. The true share with any hit is near 7.7%.
PD-1 reverse act: reversal of PD-1 mediated T-cell inhibition | 29,000 tested, under 10 active | primary human CD4 T cells, PD-L1 beads, CellTiter-Glo 96 h | activation, % (test concentration not listed); call rule not given here;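 further: 0% = median vehicle wells and 100% = positive control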
Shh pathway inh: blocks Sonic Hedgehog signaling. Shh-LIGHT2 Gli-luciferase reporter, 30 h. inhibition, % (concentration not given with the values). 2.1% of 22,000 active. AID 2313;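 active means mean inhibition across valid replicates above about 65%, limit read from the data; inconclusive means mean under the limit, yet half or more replicates past it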;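 further: pathway switched on by Shh-conditioned medium diluted 1 in 25 in low serum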
NOMO-1 viab: STK33 inhibitor candidate reducing NOMO-1 cell viability; NOMO-1 AML viability, CellTiter-Glo luminescence, 72 h; 7.5% of 37,000 active; inhibition, % (concentration not given with the values); in the data active means inhibition above about 80%; inconclusive means no clear call, values can overlap the other calls
* marks the source's active call; other numbers are inactive results; ? = inconclusive; . = no result given.

SMILES	PD-1 reverse act	Shh pathway inh	NOMO-1 viab
CC1(C)[C@@H]2CC=C(CO[C@@H]3O[C@H](CO[C@@H]4O[C@@H](CO)[C@H](O)[C@H]4O)[C@@H](O)[C@H](O)[C@H]3O)[C@H]1C2	5	-3	-7
Clc1ccc(-c2ncc3ccccn23)cc1	-2	.	129*
C[C@@H]1CN([C@H](C)CO)C(=O)Cc2cc(NC(=O)Nc3ccc4c(c3)OCO4)ccc2O[C@@H]1CN(C)Cc1ccc(Oc2ccccc2)cc1	1	32	119*
C[C@@H]1CCCCO[C@H](CN(C)Cc2ccc(Cl)c(Cl)c2)[C@@H](C)CN([C@H](C)CO)C(=O)c2cc(NC(=O)CCCCCC(=O)Nc3ccccc3N)ccc2O1	-1	.	126*
COC(=O)COc1ccc(NC(=O)c2ccc(NC(C)=O)cc2)cc1	-5	.	118*
C[C@H]1CN([C@@H](C)CO)C(=O)c2cc(NC(=O)Nc3ccc(C(F)(F)F)cc3)ccc2O[C@@H]1CN(C)S(=O)(=O)c1ccccc1	-3	.	20
COc1ccc(NC(=O)Nc2ccc3c(c2)CC(=O)N([C@@H](C)CO)C[C@H](C)[C@@H](CN(C)S(=O)(=O)c2ccc(C)cc2)O3)cc1	-2	.	24
O=C(CSc1nc2sc3c(c2c(=O)n1-c1ccccc1)CCCC3)Nc1ccccc1	.	.	29
COc1ccc(OC)c(S(=O)(=O)N2CCC(C(=O)Nc3ccccc3F)CC2)c1	1	.	-4
COc1ccc(NC(=O)CCSc2ccc([N+](=O)[O-])cc2)cc1	.	.	19
O=C(CNCCO)Nc1sc2c(c1C(=O)Nc1ccc(Br)cc1)CCC2	-5	.	34
C[C@H]1CN([C@@H](C)CO)C(=O)Cc2cc(NC(=O)CCCCCC(=O)Nc3ccccc3N)ccc2O[C@@H]1CN(C)Cc1ccc2c(c1)OCO2	-2	.	34
Cc1cc(C)nc(NS(=O)(=O)c2ccc(NC(=S)NC(=O)c3ccccc3Br)cc2)n1	.	.	-10
Cc1ccc(S(=O)(=O)N(C)C[C@@H]2Oc3c(NC(=O)CCCCCC(=O)Nc4ccccc4N)cccc3C(=O)N([C@@H](C)CO)C[C@H]2C)cc1	0	.	67
Cc1ccc(S(=O)(=O)N(C)C[C@@H]2Oc3c(NC(=O)Nc4ccccc4)cccc3C(=O)N([C@@H](C)CO)C[C@@H]2C)cc1	-1	107*	21
Cc1coc2c1C(=O)C(=O)c1c-2ccc2c1CCCC2(C)C	.	22	109*
CS(=O)(=O)CS(=O)(=O)C1=C(N2CCOCC2)C2CCN1CC2	-1	-7	14
Cc1cc(Cl)ccc1NC(=O)CN(c1cccc(Cl)c1)S(C)(=O)=O	-1	.	9
CC(C)NC(=O)N(C)C[C@H]1OCCCC[C@@H](C)Oc2ccc(NS(=O)(=O)c3cn(C)cn3)cc2C(=O)N([C@H](C)CO)C[C@@H]1C	2	72*	-2
Cc1oc2c(c1C(=O)N1CCC(C)CC1)C(=O)c1ccccc1C2=O	-6	59	113*
N=C1S/C(=C/c2ccccc2)C(=O)N1c1nonc1N	-7	-81	28
C/C=C(/C)C(=O)O[C@H]1C[C@@](C)(O)C(=O)[C@@H](OC(=O)/C(C)=C\C)[C@@]2(C)CC[C@@](O)(C(C)C)[C@H]12	0	-11	34
Cc1ccc(-c2nc3cc(NC(=O)COc4ccccc4[N+](=O)[O-])ccc3o2)cc1	3	.	23
CC#CC(=O)Nc1ccc2ncnc(Nc3cccc(Br)c3)c2c1	-15	-37	96*
C[C@@H]1CN([C@@H](C)CO)C(=O)c2cccc(NC(=O)Nc3ccc(F)cc3)c2O[C@H]1CN(C)S(=O)(=O)c1ccc(Cl)cc1	.	4	24
SMILES	PD-1 reverse act	Shh pathway inh	NOMO-1 viab
C[C@@H]1CN([C@@H](C)CO)C(=O)c2cc(NS(=O)(=O)c3cccs3)ccc2O[C@H]1CN(C)Cc1ccc(C(=O)Nc2ccccc2N)cc1	-1	.	29
COc1ccccc1CCNC(=O)c1cc(-c2ccccn2)nc2c(C)c(Cl)ccc12	.	.	101*
CCN(CC)c1c(C#N)c(SCC(=O)c2cccs2)cc2c1CCCC2	-2	81*	45
COc1ccc(C(=O)CSc2nc3cc(C)c(C)cc3[nH]2)cc1OC	.	.	-9
CN(/N=C(\C#N)C(=O)C1CC1)c1ccc(Cl)cc1	-1	12	29
Cc1ccc2c(=O)c(C(=O)c3ccccc3)coc2c1	0	.	130*
O=C(NCCCN1CCCC1=O)c1cc(-c2ccncc2)nc2ccc(Br)cc12	.	.	16
COc1cc(O)c(Oc2cc(C)cc(O)c2C(=O)O)c(CO)c1	1	-2	25
CC(C)c1ccc(C2C(C#N)=C(N)C(C#N)(C#N)C3=CCN(C)CC32)cc1 (configuration not stated)	-3	74*	105*
CCCCCCCCN1C(=O)C(C(C)=O)=C(C)C1(C)O (configuration not stated)	-37	-75	98*
C[C@@H]1CN([C@@H](C)CO)C(=O)Cc2cc(NC(=O)Nc3ccc(C(F)(F)F)cc3)ccc2O[C@@H]1CN(C)C(=O)Nc1ccc(C(F)(F)F)cc1	-3	20	114*
Cc1ccc(N(CC(=O)Nc2cc(Cl)ccc2C)S(C)(=O)=O)cc1C	-1	.	5
Cc1ccc(S(=O)(=O)Nc2cccc3cccnc23)c([N+](=O)[O-])c1	-15	.	121*
COc1ccccc1OCc1nc(-c2ccccc2)cs1	3	-35	33
Cc1noc(C)c1NC(=O)Nc1cccc2c1O[C@@H](CN(C)S(C)(=O)=O)[C@@H](C)CN([C@@H](C)CO)C2=O	-3	-18	102*
COc1cc(NC(=O)C(C)Oc2ccc(Cl)cc2Cl)c(C(=O)O)cc1OC (configuration not stated)	5	.	26
O=C(Nc1ccc([N+](=O)[O-])cc1Cl)c1cc(Cl)ccc1O	.	88*	120*
CC(CNC1CCCCC1)OC(=O)c1ccccc1 (configuration not stated)	.	-55	22
C[C@H]1CN([C@@H](C)CO)C(=O)c2cc(NS(=O)(=O)c3ccc(F)cc3)ccc2O[C@H]1CN(C)Cc1ccc(Oc2ccccc2)cc1	0	.	11
Cc1cc(OCc2ccc(Br)cc2)nc(-c2ccccc2O)n1	1	-1	0
C/C(C=Nc1c(C)n(C)n(-c2ccccc2)c1=O)=C/c1ccccc1	4	-16	4
O=C(c1ccccc1)c1ccccc1C(=O)c1ccccc1	-2	23	7
C[C@H](CO)N1C[C@H](C)[C@@H](CN(C)Cc2ccc(C(=O)Nc3ccccc3N)cc2)Oc2ccc(NC(=O)Cc3ccccc3)cc2C1=O	-1	.	4
CN(CC(N)=O)S(=O)(=O)c1ccc2ccccc2c1	4	.	13
CCN(CC)CCNc1ncnc2scc(-c3ccc(F)cc3)c12	.	.	39
CN(C)CCCO[C@H]1[C@@H](C(O)CO)OC2OC(C)(C)O[C@@H]21 (some centres not stated)	-1	-83	-18
Cc1ccccc1OCC(=O)NCC(=O)O	2	.	18
N#CC(=C1SCCCCS1)S(=O)(=O)c1ccc(Cl)cc1	2	2	29

From PubChem
